PubChem BioAssay
Values without a mark were called inactive. Activity calls are given as the source filed them. Unless noted, how the calls were made is not given here.

Columns and labels:
[1] = circadian clock period modulators, cell-based, LOPAC library, luminescence reporter (AID 2774); conditions: circadian reporter cells, at 7 µM, actives lie on both sides;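 further: values are relative to mean of DMSO wells on each plate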
[2] = antimalarial activity against Dd2 strain (AID 2302;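 active means growth inhibition above 50% at the single 2 µM test dose, taken to imply half-maximal potency below 2 µM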;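 further: 0% = DMSO untreated growth and 100% = chloroquine plus artemisinin killed control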); conditions: P. falciparum Dd2 in RBCs, LDH growth readout, 72 h; at 2 µM; active compounds read high
[3] = HepG2 cytotoxicity, primary screen, cytotoxicity control for P. falciparum antimalarial project, cell-based, ATP luminescence (AID 2303;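 active means inhibition above 50%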;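 further: 0% = DMSO wells and 100% = digitonin-killed cells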); conditions: HepG2 viability, 24-48 h, at 10 µM, active compounds read high
[4] = target: L-lactate dehydrogenase (Plasmodium falciparum (isolate CDC / Honduras)) (UniProt Q27743); experiment: PfLDH activity inhibition – cell lysate, 3D7 strain, counter-screen for P. falciparum growth inhibition project (AID 2304);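 further: 0% = vehicle and 100% = reference inhibitor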; conditions: P. falciparum 3D7 crude extract, LDH APAD/NBT absorbance; at 2 µM; active compounds read high
[5] = inhibition of 3D7 malaria parasite growth – strain 3D7 (AID 2306);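 further: 0% = DMSO wells and 100% = chloroquine plus artemisinin control wells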; conditions: P. falciparum 3D7 erythrocytic growth, LDH absorbance, 72 h; at 2 µM; active compounds read high

L-lactate dehydrogenase (Plasmodium falciparum (isolate CDC / Honduras)), sequence (Q27743 whole entry, looked up): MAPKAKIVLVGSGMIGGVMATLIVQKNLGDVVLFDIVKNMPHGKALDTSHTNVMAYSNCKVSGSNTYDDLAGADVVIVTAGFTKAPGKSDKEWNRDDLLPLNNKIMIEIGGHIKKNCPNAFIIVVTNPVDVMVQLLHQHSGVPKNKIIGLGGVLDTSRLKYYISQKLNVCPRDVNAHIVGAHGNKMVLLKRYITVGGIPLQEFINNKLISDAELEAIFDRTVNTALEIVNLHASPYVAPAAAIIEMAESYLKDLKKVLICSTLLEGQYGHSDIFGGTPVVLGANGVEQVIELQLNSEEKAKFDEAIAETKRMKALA

## CC(C)CN(C)c1nc(N)c(C(=O)N=C(N)N)nc1Cl
[1]
  period change: 0 h

## C=CC[C@H](C[C@H](O)[C@H](Cc1ccccc1)NC(=O)c1ccc(-n2cccn2)cc1)C(=O)NC1CCCCC1
[2]
  growth inhibition: 0%
[3]
  inhibition: 1%
[4]
  inhibition: 1%
[5]
  growth inhibition: 96% (active)

## Cc1[nH]c2c(c(=O)c1Cl)-c1ccc(Oc3cccc(C(F)(F)F)c3)cc1C2=O
[2]
  growth inhibition: 97% (active)
[3]
  inhibition: 25%
[4]
  inhibition: 2%
[5]
  growth inhibition: 98% (active)

## COc1ccc2nc(C)cc(NN=Cc3cc(C)ccc3O)c2c1
[2]
  growth inhibition: 100% (active)
[3]
  inhibition: 78% (active)
[4]
  inhibition: -2%
[5]
  growth inhibition: 100% (active)

## CN(C)CCCOc1ccc(-c2nc(-c3ccc4c(c3)CCC4=NO)c(-c3ccncc3)[nH]2)cc1
[2]
  growth inhibition: 63% (active)
[3]
  inhibition: 68% (active)
[4]
  inhibition: -3%
[5]
  growth inhibition: 96% (active)

## Cc1cc(C)c2c(c1)C(=NO)CCN2
[2]
  growth inhibition: 2%
[3]
  inhibition: 2%
[4]
  inhibition: 7%
[5]
  growth inhibition: 94% (active)

## CN(Cc1cnc2nc(N)nc(N)c2n1)c1ccc(C(=O)N[C@H](CCC(=O)O)C(=O)O)cc1
[2]
  growth inhibition: 44%
[3]
  inhibition: 65% (active)
[4]
  inhibition: -4%
[5]
  growth inhibition: 92% (active)
[1]
  period change: 0.095 h

## COc1cc2c(cc1OC)[C@@H](c1ccccc1)CN(C)CC2
[1]
  period change: 0 h

## O=C(/C=C/c1ccc(Cl)c(Cl)c1)NCCCCCN1CC[C@H](c2c[nH]c3ccccc23)[C@H](O)C1
[2]
  growth inhibition: 9%
[3]
  inhibition: 12%
[4]
  inhibition: -5%
[5]
  growth inhibition: 96% (active)

## C[C@@H]([C@@H](CCCc1ccc(Cl)cc1)C(=O)N[C@H](C(=O)Nc1cccnc1)C(C)(C)C)N(O)C=O
[2]
  growth inhibition: 99% (active)
[3]
  inhibition: 7%
[4]
  inhibition: 1%
[5]
  growth inhibition: 100% (active)

## ON=C1CCc2cc(-c3nc(-c4cccc(OCCNCc5ccc(F)cc5)c4)[nH]c3-c3ccncc3)ccc21
[2]
  growth inhibition: 69% (active)
[3]
  inhibition: 76% (active)
[4]
  inhibition: -3%
[5]
  growth inhibition: 89% (active)

## COc1cc(-c2nc(-c3ccc4c(c3)CCC4=NO)c(-c3ccncc3)[nH]2)ccc1OCCN1CCCCC1
[2]
  growth inhibition: 80% (active)
[3]
  inhibition: 75% (active)
[4]
  inhibition: 1%
[5]
  growth inhibition: 101% (active)

## c1cc2nc(CCCCCc3nc4ccc(C5=N[C@@H]6CCCC[C@@H]6N5)cc4[nH]3)[nH]c2cc1C1=N[C@@H]2CCCC[C@@H]2N1
[2]
  growth inhibition: 98% (active)
[3]
  inhibition: 8%
[4]
  inhibition: 1%
[5]
  growth inhibition: 96% (active)

## CC[C@H](C)[C@H](NC(=O)[C@H](CC1CCCCC1)[C@H](CC)N(O)C=O)C(=O)Nc1ccccn1
[2]
  growth inhibition: 95% (active)
[3]
  inhibition: 14%
[4]
  inhibition: -1%
[5]
  growth inhibition: 96% (active)

## CN(C)C[C@H](O)[C@@H](c1ccccc1)c1ccc(Cl)cc1
[2]
  growth inhibition: 4%
[3]
  inhibition: 4%
[4]
  inhibition: 2%
[5]
  growth inhibition: 99% (active)

## Cc1cc(N)c2ccccc2[n+]1CCCCCCCCCCCCCC[n+]1c(C)cc(N)c2ccccc21
[1]
  period change: 0.11 h

## Nc1cc(C=Cc2ccc(O)cc2)nc2ccccc12
[2]
  growth inhibition: 14%
[3]
  inhibition: 15%
[4]
  inhibition: 3%
[5]
  growth inhibition: 100% (active)

## CCN1CCN(c2cc(C)c3cc(NC(=O)c4ccc(C(C)(C)C)cc4)ccc3n2)CC1
[3]
  inhibition: 34%
[4]
  inhibition: -3%
[5]
  growth inhibition: 85% (active)

## O=C(Nc1cccc(-c2nn3ccccc3c2-c2ccnc(Nc3ccc(-c4cc[nH]n4)cc3)n2)c1)c1c(F)cccc1F
[2]
  growth inhibition: 98% (active)
[3]
  inhibition: 68% (active)
[4]
  inhibition: 5%
[5]
  growth inhibition: 98% (active)

## Oc1cccc(-c2nc3ccc(C4=N[C@H]5CCCC[C@H]5N4)cc3[nH]2)c1
[2]
  growth inhibition: 97% (active)
[3]
  inhibition: -3%
[4]
  inhibition: 1%
[5]
  growth inhibition: 98% (active)

## COc1ccc(Nc2nc(NN=Cc3ccc(O)cc3)nc(Nc3ccc([N+](=O)[O-])cc3)n2)cc1
[2]
  growth inhibition: 16%
[3]
  inhibition: -1%
[4]
  inhibition: 0%
[5]
  growth inhibition: 93% (active)

## CCCO[C@H](C(=O)OC)[C@@H](CC1Cc2ccccc2C1)C(=O)NCCC1=CCCCC1
[2]
  growth inhibition: 57% (active)
[3]
  inhibition: 6%
[4]
  inhibition: 1%
[5]
  growth inhibition: 93% (active)

## CO[C@H](C)[C@H](NC(=O)[C@H](CC(C)C)[C@H](CCC(F)(F)F)N(O)C=O)C(=O)Nc1nccs1
[2]
  growth inhibition: 96% (active)
[3]
  inhibition: 0%
[4]
  inhibition: 1%
[5]
  growth inhibition: 99% (active)

## COc1cc(C=NNc2ccnc3cc(Cl)ccc23)ccc1O
[2]
  growth inhibition: 100% (active)
[3]
  inhibition: 15%
[4]
  inhibition: -7%
[5]
  growth inhibition: 101% (active)

## Cc1ccccc1N1CCN(S(=O)(=O)C[C@]23CCC(CC2NC(=O)[C@@H](N)CCS(C)(=O)=O)C3(C)C)CC1 (some centres undefined)
[1]
  period change: -0.06 h

## c1cc2nc(CCCCc3nc4ccc(C5=N[C@H]6CCCC[C@H]6N5)cc4[nH]3)[nH]c2cc1C1=N[C@H]2CCCC[C@H]2N1
[2]
  growth inhibition: 88% (active)
[3]
  inhibition: 5%
[4]
  inhibition: 6%
[5]
  growth inhibition: 90% (active)

## Oc1ccc(-c2nc(-c3ccc4oc5ccc(-c6[nH]c(-c7ccc(O)cc7)nc6-c6ccccc6)cc5c4c3)c(-c3ccccc3)[nH]2)cc1
[2]
  growth inhibition: 71% (active)
[3]
  inhibition: -2%
[4]
  inhibition: 3%
[5]
  growth inhibition: 84% (active)

## Oc1c(C=Nn2cnnc2)sc2ccccc12
[2]
  growth inhibition: 68% (active)
[3]
  inhibition: -4%
[4]
  inhibition: 0%
[5]
  growth inhibition: 93% (active)

## Nc1c2c(nc3ccccc13)C(=Cc1ccc(O)cc1)CCC2
[2]
  growth inhibition: 6%
[3]
  inhibition: 9%
[4]
  inhibition: 5%
[5]
  growth inhibition: 99% (active)

## COc1ccc(Nc2nc(NN=Cc3cc(Br)ccc3O)nc(Nc3ccc([N+](=O)[O-])cc3)n2)cc1
[2]
  growth inhibition: 37%
[3]
  inhibition: 27%
[4]
  inhibition: 7%
[5]
  growth inhibition: 97% (active)

## Cc1ccc(OCC(O)C(C)NC(C)C)c2c1CCC2 (centres undefined)
[1]
  period change: 0.02 h

## CCC[C@@H](C(=O)NCCc1cccc(OC)c1)N1C(=O)c2c(ccc(OC)c2OC)C1C(=O)Nc1c(C)cccc1C (some centres undefined)
[2]
  growth inhibition: 32%
[3]
  inhibition: 6%
[4]
  inhibition: 3%
[5]
  growth inhibition: 94% (active)

## CN(C)c1nc(NCc2ccccc2)nc(NN=Cc2cc([N+](=O)[O-])ccc2O)n1
[2]
  growth inhibition: 90% (active)
[3]
  inhibition: 48%
[4]
  inhibition: -5%
[5]
  growth inhibition: 100% (active)

## COc1ccc2nc(/N=C(/N)NC(=O)Nc3ccccc3)nc(C)c2c1
[2]
  growth inhibition: 15%
[3]
  inhibition: 3%
[4]
  inhibition: -1%
[5]
  growth inhibition: 90% (active)

## NC(N)=NN=Cc1c[nH]c2ccc(-c3ccccc3)cc12
[2]
  growth inhibition: 61% (active)
[3]
  inhibition: 15%
[4]
  inhibition: -2%
[5]
  growth inhibition: 84% (active)

## CC1(NCC(O)COc2cccc3[nH]ccc23)CCC(C(C)(C)NC(=O)CBr)CC1 (centres undefined)
[1]
  period change: -0.095 h

## OC[C@H]1O[C@@H](n2cnc3c(NCCc4ccccc4)ncnc32)C(O)[C@H]1O (some centres undefined)
[1]
  period change: 0.19 h

## C[C@@H](Oc1ccc(Oc2cnc3ccc(Cl)cc3n2)cc1)C(=O)O
[1]
  period change: -0.01 h

## NCCNC(=O)Cc1ccc(NC(=O)Cc2ccc(Nc3ncnc4c3ncn4[C@@H]3O[C@H](CO)[C@H](O)C3O)cc2)cc1 (some centres undefined)
[1]
  period change: -0.095 h

## CCCCCCCCCCCCCCCC(=O)NCC(COP(=O)([O-])OCC[N+](C)(C)C)OCC (centres undefined)
[1]
  period change: -0.285 h

## O=C(Cc1ccc(Cl)c(Cl)c1)OCCN1CCCC1
[1]
  period change: -0.095 h

## CC(C)[C@@H](CO)Nc1nc(Nc2cccc(Cl)c2)c2ncn(C(C)C)c2n1
[1]
  period change: -0.115 h

## CCCCCCCCCCCCCCCCCC(=O)NCC(COP(=O)([O-])OCC[N+](C)(C)C)OCC (centres undefined)
[1]
  period change: 0.195 h

## CCn1c(=O)c2[nH]c(-c3ccccc3)nc2n(CC)c1=O
[1]
  period change: -0.165 h

## O=C(O)CCC(NC(=O)c1ccccc1C(=O)O)C(=O)O (centres undefined)
[1]
  period change: -0.08 h

## CNCC[C@@H](Oc1ccc(C(F)(F)F)cc1)c1ccccc1
[1]
  period change: 0.13 h

## O=C(Nc1cc(C(=O)Nc2ccc(S(=O)(=O)O)cc2S(=O)(=O)O)cc(C(=O)Nc2ccc(S(=O)(=O)O)cc2S(=O)(=O)O)c1)Nc1cc(C(=O)Nc2ccc(S(=O)(=O)O)cc2S(=O)(=O)O)cc(C(=O)Nc2ccc(S(=O)(=O)O)cc2S(=O)(=O)O)c1
[1]
  period change: -0.05 h

## Cn1cnc2c(NC3CCCC3)ncnc21
[1]
  period change: 0.425 h

## Nc1ncnc2c1ncn2[C@@H]1O[C@H](C(=O)NC2CC2)[C@H](O)C1O (some centres undefined)
[1]
  period change: -0.165 h

## CC(N)=NCCC[C@H](N)C(=O)O
[1]
  period change: 0.025 h

## Cc1cc(C)c(NC(=O)C[C@H](CC(=O)O)c2cccc3ccccc23)c(C(=O)N2CCC3(CCCC3)CC2)c1
[1]
  period change: 0.275 h

## COc1ccccc1NC(=O)Nc1nc(-c2cccnc2)nc2ccccc12
[1]
  period change: -0.005 h

## NC(=NCc1ccc(Cl)c(Cl)c1)NC(=O)c1nc(Cl)c(N)nc1N
[1]
  period change: 0.175 h

## CCCCCCCCCCCCC/C=C/C(O)C(N)CO (centres undefined)
[1]
  period change: 0.015 h
